Reference: the supplement of paper PMC6555819

Tests used:
Assay in all cases: PBM binding z-score (relative to random genomic background probes); higher = stronger binding; sequences stand for … in GC…GCGATTGACAGCGTAGAATGAAGG
[1] = tested on: RARb homodimer (NR concentration 270 nM)
In short: (§1)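 Antibodies against each partner of ligand-free nuclear receptor dimers (one per run) detected binding on custom Agilent 4×180K protein-binding microarrays after 1 h incubation. The double-stranded probes had 34-nt variable regions carrying direct-repeat seeds, single-nucleotide variants, half-site ablations and random human genomic background sequences. Binding z-scores, from regression-normalized fluorescence, use the random background probes as reference.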

[2] = tested on: RARg:RXRa (NR concentration 270 nM, RXRa partner concentration 90 nM)
In short: as §1

[3] = tested on: RARg homodimer (NR concentration 270 nM)
In short: as §1

[4] = tested on: RXRa DBDmut IVT, anti-RXR (DBD mutation: RXRa K156A/R161A, NR concentration 90 nM)
In short: as §1

[5] = tested on: RXRa homodimer (NR concentration 180 nM)
In short: as §1

[6] = tested on: THRa:RXRa (NR concentration 90 nM, RXRa partner concentration 90 nM)
In short: as §1

[7] = tested on: THRa homodimer (NR concentration 90 nM)
In short: as §1

[8] = tested on: VDR homodimer (NR concentration 270 nM)
In short: as §1

Row | Sequence | PBM binding z-score [1] | PBM binding z-score [2] | PBM binding z-score [3] | PBM binding z-score [4] | PBM binding z-score [5] | PBM binding z-score [6] | PBM binding z-score [7] | PBM binding z-score [8]
1 | CCTACTGGGCCCAGGTCATTGATCAGTCAAAGCA | 2.14 | 2.06 | 1.28 | -0.46 | 1.47 | 2.93 | 2.15 | 1.25
2 | ATATGTAGGTTTGCTGGGGTCATTCAGACTAGGC | 3.3 | 3.6 | 2.31 | 2.62 | 4.91 | 4.29 | 3.2 | 5.58
3 | GCATATAGGTAATACAAGGTTAAAGTCCGATTGT | 1.42 | 0.95 | 0.775 | 0.599 | 1.39 | 4.03 | 0.575 | 0.898
4 | TATCGGAGGACACGAAAGGTCAGAGCTCGACATC | 5.03 | 4.79 | 5.31 | 0.361 | 4.07 | 3.95 | 1.59 | 1.67
5 | TCTAGTTGGTCACGGAGGTCACGCACGACGGGTA | 4.76 | 5.46 | 5.23 | 1.28 | 6.17 | 4.05 | 3.31 | 3.06
6 | AGAACGAGAGCAATGAGTTGATAGCACGGGTGGC | -0.971 | -0.154 | -0.0386 | -0.0984 | 0.0785 | -0.86 | -1.05 | 0.253
7 | GGAACGAGTGCAAAGTTGATAGCATCTGTCGACG | -0.159 | 0.335 | 0.145 | 3.22 | 0.874 | -0.385 | -0.711 | 1.88
8 | CCGACTGGGGCGAAGGTTACCATACTCAGTACGA | 0.751 | 0.697 | 0.405 | -0.021 | 1.12 | 0.439 | -0.242 | -0.459
9 | TGAATGAGGTTAAAGATGAGGGAACGTGGCGTCG | 0.748 | 2.16 | 1.21 | 1.33 | 2.86 | 2.4 | 0.742 | 0.849
10 | GGAACGAGGGCATTCGAGTTGATTGCATGGCGAT | 0.671 | 1.07 | 1.15 | 3.28 | 0.842 | 3.52 | -0.335 | 3.28
11 | TCTGCTAGGTCAGTTGGTTAGCTAACGAGCTGCC | 2.11 | 2.15 | 2.76 | 0.517 | 0.728 | 1.15 | -0.142 | -0.573
12 | TCTCAGAGGACACGAAGGTCAGAGCTTTCCAGAG | 3.88 | 3.73 | 4.66 | 1.38 | 1.97 | 2.79 | 0.738 | 1.62
13 | GCTATTAGTTGAATGGGCAACCGAATGATTCTCG | -0.506 | -0.114 | 0.0984 | 0.405 | -0.209 | -0.559 | -0.678 | -0.095
14 | TCTGCTAGGGCAACGATGGTCAGCTAATCTGCTA | 0.762 | 0.579 | 0.934 | -0.149 | -0.0028 | 0.381 | -0.978 | -0.735
15 | CTACCAAGGTGAACAAGGTGGTTGATTACTATTC | 0.848 | 0.716 | 0.76 | 0.305 | 0.617 | 1.7 | 0.798 | -0.122
16 | ATCGAACGGTCGAAGGTGAGTATACCCACCCGAA | 0.62 | 0.884 | 0.957 | -1.05 | 0.717 | -0.016 | -0.481 | -0.147
17 | AGCATGAGGTTATTAAGATCAGGGAATTGCGGTC | 0.785 | 1.38 | 1.03 | 1.99 | 1.77 | 2.19 | 0.867 | 1.59
18 | CAAACTAGGTCAAAGGTCACAGTCGAGCCAACCA | 5.31 | 8.75 | 7.36 | 2.94 | 9.91 | 5.02 | 2.38 | 2.73
19 | CCGACTGGCGCATAAGGTTACCATAAGCCAGCCC | 0.729 | 0.235 | 0.126 | -0.135 | 0.736 | 2.26 | 1.56 | 0.005
20 | GGAACGAGGGCAAGTAGATAGCAGAGTTTGATGG | 1.26 | 1.3 | 1.91 | 1.7 | 0.888 | 0.882 | -0.115 | 1.29
21 | TCTTGTAGATCAATAGGGGTTAAGAAAGTGCGCT | 1.26 | 1.07 | 0.498 | 1.53 | 2.18 | 2.19 | 0.19 | 0.671
22 | ACTAGTTGGTCAGCAGAGGTCACACACAATTCGG | 5.13 | 5.03 | 5.13 | 1.14 | 5.43 | 4.52 | 2.95 | 3.3
23 | AGAATGAGGCTAAGATCAGGGAAACAGAATACAT | 0.17 | 0.222 | 0.265 | -0.309 | -0.046 | 0.533 | 0.04 | -0.208
24 | AATACAGGGTCACTAGTCCAGAGTAGGTACGAAT | 3.23 | 4.5 | 4.83 | 2.7 | 4.87 | 3.31 | 1.32 | 2.27
25 | GCAGACAGCTGAAACGCAGGTAACTCAGGGTGGC | -0.98 | -0.584 | -0.685 | -0.772 | -0.453 | 0.284 | -0.483 | -1.05
26 | GCTAGTTGGTCAGTAAAAGGTCAAACACCGGTCG | 5.05 | 5.65 | 4.86 | 0.64 | 5.59 | 3.51 | 1.2 | 1.98
27 | CTCGGAAGGTCGTGCTCAGGTGAGTATACCAAAC | 1.95 | 3.34 | 2.31 | 1.18 | 2.37 | 3.59 | 1.15 | 0.743
28 | GTACCAAGGTGAGTAGGTCGTTGATGAGTAGGCG | 1.15 | 0.89 | 0.657 | -0.673 | 0.551 | 0.995 | 0.258 | 0.112
